Data on 39 molecules can be found in PubChem BioAssay AID720706 (Broad Institute, 2013).

Among all 350,000 compounds or so, about 5,500 (1.6%) were called active. This is one part of a sample in which actives are shown more often than they occur.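 Rule for the calls: active = significant combined selectivity score with lowered wild-type GFP, culture density cut under 30%, mutant RFP and density less affected; inactive = any of these conditions unmet.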

A short description of the test: reduced GFP signal of wild-type E. coli, primary screen, bacterial rRNA inhibitor project, GFP/RFP fluorescence, OD600, single point (AID 720706). Conditions: E. coli WT GFP vs humanized-ribosome RFP mutants, 24 h; GFP signal change (wild-type ribosome): stronger effect = lower value, DMSO median 0, no signal -100; OD600 change: measured here: OD600 growth, DMSO median 0, no signal -100; RFP signal change: measured here: RFP humanized mutant strains, DMSO median 0, no signal -100, concentration not given here.
As to `CO[C@@H]1CN(C)C(=O)c2ccc(NS(C)(=O)=O)cc2OC[C@@H](C)N(C(=O)C2CCOCC2)C[C@@H]1C`, the GFP signal change (wild-type ribosome) was 2.81% (inactive), the OD600 change was found to be -0.862% and the RFP signal change is -0.242%.
On to `S=c1[nH]nc(-c2cccs2)n1/N=C/c1cn(-c2ccccc2)nc1-c1ccc(Cl)cc1`, for which the GFP signal change (wild-type ribosome) is 5.75% (inactive), the OD600 change amounted to 18.1% and the RFP signal change was found to be 0.386%.
Take `OC[C@@H]1CN(Cc2ccc(F)cc2)C[C@H](n2cnc3c(NC4CCCC4)ncnc32)O1`: the GFP signal change (wild-type ribosome) was -15.1% (inactive), the OD600 change was -8.49% and the RFP signal change turned out to be 0.518%.
`COC(=O)c1c(C)oc(C)c1S(=O)(=O)NCc1ccc(Cl)cc1`: the GFP signal change (wild-type ribosome) was -11.3% (inactive), the OD600 change was found to be -4.55% and the RFP signal change is -0.764%.
On to `COc1cccc(S(=O)(=O)N2CCCCN3[C@H](CO)[C@H](c4ccc(C#CC5CC5)cc4)[C@H]3C2)c1`, for which the GFP signal change (wild-type ribosome) was -57.8% (inactive), the OD600 change is -71% and the RFP signal change is -6.51%.
Turning to `Cc1cc(C)c2c(-c3ccc(F)cc3)c(C#N)c(=O)n(C)c2n1`, the GFP signal change (wild-type ribosome) was 2.75% (inactive), the OD600 change worked out at 5.62% and the RFP signal change was -1.52%.
For the molecule `O=C(NCCN1CCCCC1)[C@@H]1N[C@@H]2c3ccc(-c4ccccc4)c(=O)n3C[C@@H]2[C@H]1CO`, the GFP signal change (wild-type ribosome) was -1.4% (inactive), the OD600 change is 4.26% and the RFP signal change came to -4%.
Taken in the same sequence, the figures for `COc1ccc2c3c(n(C)c2c1)[C@H](CO)N(Cc1cccnc1)CC31CCN(Cc2cccnc2)CC1` were -3.41% (inactive), 7.26% and 0.685%.
On to `CC[C@@H]1CC=CC[C@H](C)Oc2ccccc2C(=O)N(C)[C@H](Cc2ccccc2)C(=O)N1` (mixture of isomers), for which the GFP signal change (wild-type ribosome) was -6.42% (inactive), the OD600 change stood at -18.3% and the RFP signal change was -6.01%.
With `CC[C@H]1CC=CC[C@@H](C)Oc2ccccc2C(=O)N(C)[C@H](Cc2ccccc2)C(=O)N1` (mixture of isomers), the GFP signal change (wild-type ribosome) is -6.4% (inactive), the OD600 change is -38% and the RFP signal change worked out at -3.29%.
On to `COCC(=O)Nc1ccc2c(c1)C(=O)N(C)C[C@@H](OC)[C@@H](C)CN(CC1CCCCC1)[C@@H](C)CO2`, for which the GFP signal change (wild-type ribosome) is 0.911% (inactive), the OD600 change turned out to be 5.47% and the RFP signal change was -0.068%.
With `O=C(Cc1ccc(Cl)cc1)c1ccccc1`, the GFP signal change (wild-type ribosome) is 3.35% (inactive), the OD600 change came to 2.91% and the RFP signal change is -5.05%.
Taken in the same sequence, the figures for `CO[C@H]1CN(C)C(=O)c2ccc(NC(=O)CC(F)(F)F)cc2OC[C@@H](C)N(C(=O)c2ccccc2F)C[C@@H]1C` were 3.23% (inactive), 1.55% and 3.46%.
For the molecule `COc1cc(F)c(C2=CC(=O)CC(C)(C)C2)cc1F`, the GFP signal change (wild-type ribosome) is -21.1% (active), the OD600 change is -16.7% and the RFP signal change is 2.19%.
For the molecule `CCOC(=O)C1=C(c2ccccc2)NC(=S)NC1c1ccc(Cl)cc1` (configuration not stated), the GFP signal change (wild-type ribosome) was -8.35% (inactive), the OD600 change is -7.99% and the RFP signal change stood at -0.819%.
`COc1ccc(-c2ccc3c(c2)C2CC3CCN2CCC#N)cc1` (configuration not stated): the GFP signal change (wild-type ribosome) was -28.2% (active), the OD600 change is -19.1% and the RFP signal change was -3.22%.
For the molecule `Cc1ccc(S(=O)(=O)NC(C)C(=O)NCc2ccc(Cl)cc2)cc1` (configuration not stated), the GFP signal change (wild-type ribosome) was -22.7% (active), the OD600 change is -10.8% and the RFP signal change was determined as -4.03%.
With `COc1ccccc1CC(=O)NCCc1c[nH]c2ccccc12`, the GFP signal change (wild-type ribosome) was -17.2% (active), the OD600 change was -2.84% and the RFP signal change was 2.84%.
Taken in the same sequence, the figures for `COc1ccc(Cl)cc1NC(=O)NCC1CCN(Cc2ccccc2F)CC1` were -5.44% (inactive), -28.5% and 37.7%.
Taken in the same sequence, the figures for `C[C@@H]1CN([C@@H](C)CO)C(=O)c2cccc(NC(=O)c3cnccn3)c2O[C@H]1CN(C)S(=O)(=O)c1cccs1` were 4.71% (inactive), 6.99% and -1.1%.
Taken in the same sequence, the figures for `COc1ccccc1N1CCN(/N=C/c2ccc(O)cc2O)CC1` were 2.04% (inactive), 0.96% and -2.29%.
As for `COc1cccc(CN2CC3(CN(Cc4ccccn4)C3)c3c([nH]c4cc(OC)ccc34)[C@@H]2CO)c1`, the GFP signal change (wild-type ribosome) is 0.969% (inactive), the OD600 change is 8.73% and the RFP signal change stood at 5.99%.
Regarding `O=C(COC(=O)Cc1c[nH]c2ccccc12)NCCc1ccccc1`, the GFP signal change (wild-type ribosome) is 1.61% (inactive), the OD600 change came out at -7.07% and the RFP signal change stood at 1.57%.
Taken in the same sequence, the figures for `C[C@@H]1CN([C@H](C)CO)C(=O)c2cc(NS(=O)(=O)c3ccccc3)ccc2O[C@H]1CN(C)S(=O)(=O)c1ccc(Cl)cc1` were -8.38% (inactive), -11.5% and 2.44%.
Taken in the same sequence, the figures for `CN(C)C(=S)Nc1ccc(Br)cc1Cl` were -21.3% (active), -3.38% and -5.33%.
Taken in the same sequence, the figures for `COC(=O)C[C@@H]1C[C@H]2c3cc(NC(=O)NC4CCCC4)ccc3O[C@H]2[C@H](CO)O1` were -0.054% (inactive), -2.88% and 1.29%.
On to `COCCNC(=O)/C(C#N)=C/c1cccc(OCc2ccccc2)c1`, for which the GFP signal change (wild-type ribosome) is -27.3% (active), the OD600 change was -3.28% and the RFP signal change is -7.68%.
Taken in the same sequence, the figures for `COc1ccc2c3c([nH]c2c1)[C@@H](CO)N(Cc1ccc2c(c1)OCO2)CC31CN(C(=O)Nc2c(C)noc2C)C1` were 0.081% (inactive), 0.39% and 1.36%.
`Cc1ccc(S(=O)(=O)NCCCn2ccnc2)cc1C(=O)NC(C)C`: the GFP signal change (wild-type ribosome) is 10.7% (inactive), the OD600 change is 7.94% and the RFP signal change is -1.51%.
Regarding `COc1cccc(-c2ccc([C@H]3[C@H](CO)N4CCCCN(S(=O)(=O)c5cccs5)C[C@@H]34)cc2)c1`, the GFP signal change (wild-type ribosome) is -0.886% (inactive), the OD600 change is -0.41% and the RFP signal change is 0.565%.
With `Cc1ccc2c(c1)C1C[N+](C)(CC(=O)c3ccccc3)CCC1N2C(=O)c1ccccc1Cl` (configuration not stated), the GFP signal change (wild-type ribosome) was -33.1% (active), the OD600 change is -36.3% and the RFP signal change was 20.4%.
For the molecule `C[C@H](CO)N1C[C@H](C)[C@@H](CN(C)Cc2ccc3c(c2)OCO3)OCCCC[C@H](C)Oc2ccc(NC(=O)Nc3ccc(C(F)(F)F)cc3)cc2C1=O`, the GFP signal change (wild-type ribosome) was 7.88% (inactive), the OD600 change was -5.08% and the RFP signal change is 3.82%.
Taken in the same sequence, the figures for `CCCNC(=O)C[C@@H]1C[C@H]2c3cc(NC(=O)Nc4ccccc4F)ccc3O[C@H]2[C@H](CO)O1` were -3.87% (inactive), -12.4% and 1.51%.
As for `O=C(NCc1ccc2c(c1)OCO2)c1c(-c2ccsc2)sc2ccccc12`, the GFP signal change (wild-type ribosome) is -2.63% (inactive), the OD600 change came to 5.46% and the RFP signal change was -0.565%.
For the molecule `CC(=O)C12CC(C)=C(C)CC1CC1C3CCC4=CC(=O)CCC4(C)C3CCC12C` (configuration not stated), the GFP signal change (wild-type ribosome) is -17.6% (active), the OD600 change was 7.85% and the RFP signal change was 5.44%.
Taken in the same sequence, the figures for `O=C1[C@H](Cc2ccc(C(F)(F)F)cc2)CCn2nncc2COC[C@@H]2CCCCN12` were -1.75% (inactive), -2.21% and -0.899%.
Taken in the same sequence, the figures for `CCN(CC)C(=O)C(=O)Nc1cccc(Br)c1` were 2.19% (inactive), 1.55% and -1.36%.
Taken in the same sequence, the figures for `COc1cccc(CN(C)CC(=O)NCc2ccccc2Cl)c1OC` were -25.4% (active), -20.5% and 1.05%.
`Cc1ccc(N2C(=O)S/C(=C/c3cn(C)c4ccccc34)C2=O)cc1`: the GFP signal change (wild-type ribosome) was 5.23% (inactive), the OD600 change was 9.33% and the RFP signal change was 6.02%.
